Screens (PubChem BioAssay)
The list is not random: actives were taken first. Their share in the collection is about 3%.
Calpain2 inh: inhibitors of pig calpain II, primary screen, biochemical, fluorogenic peptide substrate, 1536-well. purified calpain II, 30 min. inhibition, % at 16 µM. 220,000 tested, 0.37% active. AID 1236, 2008;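 active = inhibition above about 50%, limit read from the data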
TNF necrop inh: inhibitors of TNF-alpha triggered necroptosis, primary screen, cell-based, Jurkat FADD-/-, single concentration; Jurkat FADD-/- TNF necroptosis rescue, ATP luminescence, 24 h; 0 = TNF only, 100 = no-TNF cells; activation (protection from cell death), % at 10 µM; 220,000 tested, 0.068% active;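 active = activation, meaning protection from cell death, of at least 50% relative to plate controls; inactive = activation below 50%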;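 also: necroptosis triggered by 40 ng/mL TNF-alpha added together with compound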
ROMK mod: ROMK potassium channel modulators, primary screen, cell-based, thallium flux, MLSMR library; AID 1918, 2009; B-score at 10 µM; ATP-sensitive inward rectifier potassium channel 1 (Homo sapiens), P48048; Tet-inducible ROMK, thallium flux fluorescence; actives lie on both sides; 130,000 tested, 2% active;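 active = signal ratio slope over the read window, or its plate-corrected B-score, at least 3 SD from the plate mean, either direction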;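 also: B-score of the F/F0 ratio slope over 7 to 12 s after thallium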
zVAD death inh: inhibitors of zVAD-triggered necroptosis, primary screen, L929 cells. L929 zVAD necroptosis rescue, ATP luminescence, 24 h; with zVAD 60 µM. viability rescue, % at 10 µM. 220,000 tested, 0.38% active;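 active = activation, scaled between plate controls, above about 75%, limit read from the data; inactive = activation under that limit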;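 also: 0% = zVAD with DMSO and 100% = DMSO alone without zVAD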
Efa HMGR inh: inhibitors of E. faecalis class II HMGR, primary screen, biochemical, Enterococcus faecalis; HMG-CoA reductase (Enterococcus faecalis, mvaE); 190,000 tested, 0.41% active; AID 1066, 2008; inhibition, % at 10 µM; purified E. faecalis HMGR, NADPH absorbance 340 nm kinetic;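 active = inhibition above a set limit, the median over all tested compounds plus 3 SD, cut at about 9.5% in these data; inconclusive = no clear call, values can overlap the other calls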;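 also: enzyme runs in reverse so mevalonate oxidation gives rising NADPH absorbance; 0% = complete reaction with DMSO and 100% = background rate lacking mevalonate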
14-3-3 Bad PPI: inhibitors of 14-3-3 zeta/Bad binding, primary screen, biochemical, TR-FRET, bovine 14-3-3 zeta; TR-FRET 14-3-3zeta/Dy647-pBad peptide displacement, 1 h; inhibition, % at 21.7 µM; 220,000 tested, 0.71% active; AID 781, 2007;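 active = inhibition above about 70%, limit read from the data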;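 also: 0% = full 14-3-3 plus peptide FRET controls and 100% = background without 14-3-3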
Target sequence (P63103 whole entry, looked up): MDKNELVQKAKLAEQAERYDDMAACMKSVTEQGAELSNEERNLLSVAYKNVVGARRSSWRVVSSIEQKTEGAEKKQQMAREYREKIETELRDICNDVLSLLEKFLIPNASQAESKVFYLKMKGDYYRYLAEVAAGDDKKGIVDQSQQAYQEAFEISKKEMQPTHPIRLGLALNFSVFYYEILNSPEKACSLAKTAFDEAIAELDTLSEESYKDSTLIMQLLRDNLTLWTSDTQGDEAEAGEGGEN
ROMK hit retest: ROMK channel modulator hit retest, confirmation, cell-based, thallium flux, duplicate, resupplied hits | shares compounds with ROMK mod | fluorescence ratio; stronger effect = lower value | normalized thallium flux (F/F0 slope) at 10 µM | 3,000 tested, 54% active;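 active = Flux at 10 µM at least 3 SD below or above vehicle control mean in one or both replicates; inconclusive = no clear call, values can overlap the other calls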
The depositor's hits bear a star; u = inconclusive; x = not tested or not shown; ! = repeats disagree.

SMILES	Calpain2 inh	TNF necrop inh	ROMK mod	zVAD death inh	Efa HMGR inh	14-3-3 Bad PPI	ROMK hit retest
CC(C)n1c(NCCO)nc2ccccc21	7	0	0.74	0	0	3	x
Cc1cccc(-n2c3nc(=O)[nH]c(=O)c-3cc3cc([N+](=O)[O-])ccc32)c1	-21	-7	-2.8*	-1	-5	7	0.048*
COc1cc(/C=N/NC(=O)CCC(=O)NC2CCCCC2)ccc1C	19	1	-0.28	-1	-5	5	x
Cc1ccc(-c2cc(C(F)(F)F)n3nc(C(=O)NCCCn4ccnc4)cc3n2)cc1C	-350	-9	-1.8	1	-2	9	x
C=CCNC(=O)/C(C#N)=C/c1cc(Br)ccc1OC	-20	-3	-0.76	0	0	-9	x
C[C@H](NC(=O)c1[nH]cnc1C(=O)Nc1ccc(CNC(=O)OC(C)(C)C)cc1)C(=O)OC(C)(C)C	-13	-5	x	1	x	-10	x
CCc1ccc(/C=C2\Oc3c(ccc(O)c3CN3CCN(C)CC3)C2=O)cc1	-166	-1	-8.1*	0	x	3	0.046*
Nc1nn(-c2ccccc2)c(N)c1N=Nc1ccc2c(c1)OCO2	0	-1	2.7	3	-4	-1	x
COc1ccc(-c2cc(C(=O)Nc3cc(C)nn3-c3ccccc3)no2)cc1OC	-27	-1	3.7*	3	-1	-14	0.077
CCOc1cc(C2C3=C(CC(C)(C)CC3=O)Nc3n[nH]c(C)c32)ccc1O (centres undefined)	16	1	-0.52	-1	1	-3	x
COc1cc2[nH]c3c(N4CCN(c5ccc(Cl)cc5)CC4)ncnc3c2cc1OC	-276	-4	0.93	2	-3	x	x
O=S(Cc1ccccc1)CC(O)(c1ccccc1)c1ccccc1 (centres undefined)	20	-3	x	0	2	-14	x
CCOCCCNC(=O)c1cc2sc(Cl)cc2n1CC	14	0	3.1*	0	-6	3	0.082
C=CCn1c(SCc2c(C)noc2C)nc2cc(C(=O)O)ccc2c1=O	-6	-11	6*	0	-7	-1	u
O=C(/C=C/c1ccccc1)c1ccc2c(c1)OCO2	-23	0	0.046	-1	x	-3	x
CCOc1ccc(C(=O)NC(=S)Nc2cccc(S(=O)(=O)NC3=NCCC3)c2)cc1	12	-6	5.7*	1	1	-14	0.096
NNC(=O)c1ccc(COc2cccc3ccccc23)cc1	-29	0	x	1	-5	9	x
O=C1CN(C(=O)c2cc3ccccc3oc2=O)C(c2ccc(F)cc2)c2cc(Br)ccc2N1 (centres undefined)	-64	6	0.023	0	2	6	x
CCN1CCN(C(=O)c2ccc3c(c2)S(=O)(=O)c2ccccc2C3=O)CC1	24	1	1.5*	0	-4	31	0.08
COCCCN=C(c1ccco1)n1c(=S)nc(-c2ccco2)n(CCCOC)c1=S	-27	-1	x	0	-5	-12	x
COc1ccc(NC(=O)c2cn(CCC#N)nc2-c2cc3ccccc3o2)cc1	-4	1	0.73	1	2	-5	x
CCOC(=O)N/N=C/c1c(F)c(F)c(F)c(F)c1F	13	2	1.5*	1	2	11	0.088
CCCCn1c(-c2csc3c2CCCC3)n[nH]c1=S	24	0	-0.58	0	0	-9	x
COc1cc(NC(C)=O)c2ncccc2c1[N+](=O)[O-]	-5	0	-4.7*	1	-1	9	0.046*
O=C(NCCc1ccc2c(c1)OCCO2)c1ccc(F)cc1	-7	1	x	0	-5	-7	x
SMILES	Calpain2 inh	TNF necrop inh	ROMK mod	zVAD death inh	Efa HMGR inh	14-3-3 Bad PPI	ROMK hit retest
O=C(NS(=O)(=O)Oc1ccc(F)c(Cl)c1)OC[C@@H]1CCCN2CCCCC12 (some centres undefined)	-40	0	1.4	0	-3	-25	x
CS(=O)(=O)N(CC(=O)Nc1ccc(S(=O)(=O)N2CCCC2)cc1)c1ccccc1	4	2	1.3	0	-8	4	x
COc1ccc(-c2nc(CN3CCC(C(=O)N4CCc5ccccc54)CC3)c(C)o2)cc1OC	-9	-2	x	0	2	-12	u
COc1ccc(-c2csc(Nc3ccc(C)cn3)n2)cc1OC	-23	1	0.22	4	-2	-9	x
CCn1c(O)c(C=Nc2ccccc2)n(-c2ccccc2)c1=S	-19	-10	x	0	-2	-18	x
CC1=Nc2cc(C(=O)NCCCOC(C)C)ccc2Sc2ccc(C)cc21	-1	-6	4.3*	-1	-1	-1	0.091
O=C(C1CCN(CCCc2ccccc2)CC1)N(CCc1ccccc1)Cc1ccccc1	-1	-3	-5*	-1	0	33	0.05*
CCCCOC(=O)c1ccc(NC(=O)COC(=O)CSc2nc(C)cc(C)n2)cc1	-1	-1	-3.1*	2	-4	5	0.079
O=C(CSc1ncc(-c2ccccc2)n1C1CCCC1)N1CCc2ccccc21	-18	-5	-2.7*	-1	0	13	u
O=c1n(Cc2ccc(Cl)cc2)c2sc3c(c2c2ncnn12)CCCC3	20	-3	x	0	1	22	x
CC(C)CCN(C(=O)COc1ccc(C#N)cc1)c1c(N)n(Cc2ccccc2)c(=O)[nH]c1=O	11	1	-0.57	-2	-1	-12	x
CCOC(=O)C1CCCN(C(=O)c2cn(CC)c(=O)c3cc(OC)c(OC)cc23)C1 (centres undefined)	-12	0	x	-1	-4	-1	0.073
CN1CC=C2C(C#N)=C(N)C(C#N)(C#N)[C@H](c3cccc(Cl)c3)C2C1 (some centres undefined)	-40	2	-3.8*	0	-2	-13	0.045*
CC(C)(C)c1nc[nH]c(=O)c1Br	-4	1	x	2	-6	-7	x
O=C(Nc1ccccn1)c1cccs1	-6	0	-1.4	1	2	-18	x
O=C(Cc1ccccc1)NCc1ccc(-n2cccc2)cc1	17	-3	2.5*	0	-6	2	0.089
Clc1ccc(CSc2nnc(-c3cccnc3)n2Cc2ccco2)c(Cl)c1	-70	-1	-2.4*	0	-1	-3	u
Cc1cc(C)c2c(N)c(C(=O)c3ccccc3)sc2n1	-124	1	0.29	1	x	2	x
Cc1nnc(SCc2ccccc2C#N)n1-c1ccccc1	-4	-1	0.79	1	-4	6	x
